Our source for the activity change values is PubChem BioAssay AID1159554 (Broad Institute, 2015).

Each structure is given as a SMILES string. Among all 94,000 compounds or so, about 2,100 (2.2%) were called active. What follows is part of a selection rich in actives, with near analogues and random picks from the rest. Values without a mark were called inactive. No stated cut-off is given here; in the data, active means activity change below about -80%; inconclusive means no clear call, values can overlap the other calls; inactive means above that.

A short description of this assay: Dd2 malaria parasite growth inhibition – SYBR Green fluorescence, single dose replicates, primary screen (AID 1159554). Particulars: P. falciparum Dd2 growth, 72 h, at 10 µM, active compounds read low.
As to `CCC(=O)Nc1ccc2c(c1)C(=O)N(C)C[C@@H](OC)[C@@H](C)CN(Cc1ccccc1F)[C@H](C)CO2`, the activity change was -23.2%.

For the compound `COc1ccc2c3c(n(C)c2c1)[C@H](CO)N(CC1CCCCC1)CC31CCN(Cc2nccs2)CC1`, the activity change was -91% (active).

On to `Cc1ccc(-c2ccccc2[C@H]2[C@@H](C#N)N(c3ncc(-c4ccccc4)s3)[C@@H]2CO)cc1`, for which the activity change was -65.2%.

On to `C[C@H]1CN([C@@H](C)CO)C(=O)c2ccccc2-c2ccccc2CO[C@@H]1CN(C)S(=O)(=O)c1ccc(C(F)(F)F)cc1`, for which the activity change was -83.7% (active).

Turning to `C/C=C/c1ccc([C@H]2[C@@H](CO)N(C(=O)NCCC)[C@H]2CN(C)C(C)=O)cc1`, the activity change was 0.514%.

As for `COc1ccc(NC(=O)Nc2ccc3c(c2)C(=O)N([C@H](C)CO)C[C@@H](C)[C@H](CN(C)C(=O)Nc2ccc(C(F)(F)F)cc2)OCCCC[C@@H](C)O3)cc1`, the activity change was -69%.

For the compound `Cc1nc(N2[C@H](CO)[C@H](c3ccccc3)[C@H]2CNCC2CCC2)sc1C`, the activity change was -89.7% (active).

Regarding `CNC[C@@H]1Oc2cc(C#Cc3ccc(F)cc3)ccc2S(=O)(=O)N([C@@H](C)CO)C[C@H]1C`, the activity change is -62.7%.

Take `CCC(=O)N1CC2(C1)CN(Cc1cc(F)ccc1F)[C@@H](CO)c1[nH]c3cc(OC)ccc3c12`: the activity change is -89.9% (active).

On to `O=C(Nc1cccc(Cl)c1)N[C@@H]1CC[C@@H](CCNC(=O)C2CCOCC2)O[C@@H]1CO`, for which the activity change is -0.665%.

For `O=C(N[C@@H]1C=C[C@@H](CC(=O)N2CCOCC2)O[C@H]1CO)c1ccccn1`, the activity change is 35.5%.

Take `C[C@H](CO)N1C[C@H](C)[C@@H](CN(C)Cc2cccc(F)c2)Oc2cc(C#CC3CC3)ccc2S1(=O)=O`: the activity change was -15.8%.

Consider `O=C(c1ccc(F)cc1)N1CC(=O)N2[C@H](C1)[C@@H](c1ccc(C#CC3CC3)cc1)[C@@H]2CO`, for which the activity change was -8.1%.

Take `CN1c2ccc(C3=CCCCC3)cc2[C@@H]2[C@@H](CCN2C(=O)Nc2cc(F)ccc2F)[C@@H]1CO`: the activity change was -41.1%.

Take `CC(C)NC(=O)N(C)C[C@@H]1OCCCC[C@@H](C)Oc2ccc(NC(=O)CCCN(C)C)cc2C(=O)N([C@@H](C)CO)C[C@@H]1C`: the activity change was -5.33%.

Regarding `CO[C@@H]1CN(C)C(=O)c2cc(NC(=O)C3CCOCC3)ccc2OC[C@H](C)N(Cc2cccnc2)C[C@@H]1C`, the activity change was 14.9%.

Consider `C[C@H]1CCCCO[C@@H](CN(C)C(=O)c2ccccc2)[C@@H](C)CN([C@@H](C)CO)C(=O)c2cc(NS(=O)(=O)c3cccs3)ccc2O1`, for which the activity change was -57.2%.

In the case of `C[C@@H]1CN([C@@H](C)CO)S(=O)(=O)c2ccc(C#CC(C)(C)O)cc2O[C@H]1CN(C)C(=O)CN(C)C`, the activity change is 31.6%.

Regarding `C[C@H](CO)N1C[C@H](C)[C@H](CN(C)S(C)(=O)=O)Oc2ncc(C3=CCCC3)cc2C1=O`, the activity change is 25.5%.

In the case of `C[C@@H]1CN([C@@H](C)CO)C(=O)c2cc(NC(=O)Cc3ccccc3)ccc2O[C@@H](C)CCCCO[C@@H]1CN(C)C(=O)Nc1ccccc1`, the activity change is -51.5%.

In the case of `C[C@@H]1CN([C@H](C)CO)C(=O)c2cc(NC(=O)Nc3ccc(F)cc3)ccc2O[C@@H](C)CCCCO[C@@H]1CN(C)CC1CCCCC1`, the activity change is -82.5% (active).

For `CCCNC(=O)Nc1ccc2c(c1)C(=O)N(C)C[C@@H](OC)[C@H](C)CN(CCC)[C@@H](C)CO2`, the activity change is 21.3%.

For the compound `CC(C)(C)[S@](=O)N1Cc2cc(C(=O)N3CCCCC3)nc(-c3cccc(Br)c3)c2[C@@H]1CCO`, the activity change is -2.81%.

Turning to `Cn1cnc(CCNC(=O)C[C@H]2CC[C@@H]3[C@H](COC[C@H](O)CN3C(=O)C3CC3)O2)c1`, the activity change was -3%.

For the compound `C[C@@H]1CN([C@@H](C)CO)S(=O)(=O)c2ccc(/C=C/c3ccccc3)cc2O[C@H]1CN(C)Cc1ccccc1`, the activity change was -58.4%.

`C[C@@H]1CN([C@@H](C)CO)S(=O)(=O)c2ccc(-c3cccc(C#N)c3)cc2O[C@@H]1CN(C)Cc1cccc(F)c1`: the activity change is -39.8%.

Consider `COc1cccc(C#Cc2cnc3c(c2)C(=O)N([C@@H](C)CO)C[C@H](C)[C@@H](CN(C)C(C)=O)O3)c1`, for which the activity change is -15.1%.

As for `C[C@@H]1CCCCO[C@@H](CN(C)Cc2ccc3c(c2)OCO3)[C@@H](C)CN([C@@H](C)CO)C(=O)c2cc(NC(=O)Nc3ccccc3)ccc2O1`, the activity change is -36.8%.

Take `CCCN1C[C@H](C)[C@H](OC)CN(C)C(=O)c2cc(NC(=O)NC3CCCC3)ccc2OC[C@H]1C`: the activity change is 20%.

On to `Cc1ccccc1S(=O)(=O)N1CC(=O)N2[C@H](CO)[C@H](c3ccc(C#CCN(C)C)cc3)[C@H]2C1`, for which the activity change was -1.17%.

Consider `C[C@@H]1CN([C@@H](C)CO)C(=O)c2cc(NC(=O)CCCN(C)C)ccc2O[C@@H](C)CCCCO[C@H]1CN(C)C(=O)Nc1cccc2ccccc12`, for which the activity change was -85.2% (active).

As to `C[C@@H]1CN([C@@H](C)CO)C(=O)c2cccc(NC(=O)Nc3ccc(F)cc3)c2O[C@H]1CN(C)C(=O)Nc1ccc(F)cc1`, the activity change is -7.48%.

Turning to `C[C@H]1CN([C@@H](C)CO)C(=O)c2cc(-c3ccncc3)cnc2O[C@@H]1CN(C)C(=O)C1CCCCC1`, the activity change is -1.12%.

As for `CO[C@H]1CN(C)C(=O)c2cc(NC(=O)c3nc4ccccc4s3)ccc2OC[C@H](C)N(Cc2cccnc2)C[C@@H]1C`, the activity change was -15.4%.

With `COc1ccccc1S(=O)(=O)N[C@@H]1CC[C@@H](CCNC(=O)C2CCCCC2)O[C@@H]1CO`, the activity change was -1.07%.

Turning to `COc1ccccc1S(=O)(=O)N1CC[C@@H]2[C@H](CO)Nc3ccc(-c4ccccc4F)cc3[C@@H]21`, the activity change is -2.28%.

On to `C[C@H]1CN([C@@H](C)CO)C(=O)c2c(c3ccccc3n2C)-c2ccccc2CO[C@@H]1CN(C)C(=O)Nc1ccnc(N2CCOCC2)c1`, for which the activity change was -58.1%.

Take `Cc1noc(C)c1S(=O)(=O)Nc1ccc2c(c1)C(=O)N([C@@H](C)CO)C[C@@H](C)[C@H](CN(C)S(=O)(=O)c1ccc(Cl)cc1)OCCCC[C@H](C)O2`: the activity change was -80.6% (active).

In the case of `C[C@@H]1CN([C@@H](C)CO)C(=O)c2cc(NC(=O)Nc3cccc4ccccc34)ccc2O[C@@H](C)CCCCO[C@@H]1CN(C)S(=O)(=O)c1ccc(Cl)cc1`, the activity change is -85.2% (active).

Consider `C[C@@H]1CN([C@@H](C)CO)C(=O)Cc2cc(NC(=O)C3CCCCC3)ccc2O[C@@H]1CN(C)Cc1ccc(C(=O)Nc2ccccc2N)cc1`, for which the activity change is -83.7% (active).

Turning to `O=C1CN(Cc2ccc(F)cc2)C[C@H]2[C@@H](c3ccc(Br)cc3)[C@H](CO)N12`, the activity change was -35.6%.

Turning to `C[C@H]1CN([C@@H](C)CO)C(=O)c2cccc(NC(=O)CCCCCC(=O)Nc3ccccc3N)c2O[C@@H]1CN(C)S(=O)(=O)c1cn(C)cn1`, the activity change is 22.6%.

Take `C[C@H](CO)N1C[C@H](C)[C@H](CN(C)C(=O)C2CCC2)Oc2ncc(C#CCc3ccccc3)cc2C1=O`: the activity change was -34.2%.

Turning to `C[C@@H]1CN([C@@H](C)CO)C(=O)c2c(c3ccccc3n2C)-c2ccccc2CO[C@@H]1CN(C)S(=O)(=O)c1ccc(F)cc1`, the activity change is -60.8%.

`COc1cccc(-c2ccc3n(c2=O)C[C@H]2[C@H](CO)[C@@H](C(=O)NC4CCCC4)[C@@H]3N2C)c1`: the activity change is 2.57%.

For the compound `COc1ccc(NC(=O)Nc2ccc3c(c2)C(=O)N([C@H](C)CO)C[C@H](C)[C@H](CN(C)Cc2ccncc2)OCCCC[C@H](C)O3)cc1`, the activity change is 29.4%.

Regarding `CNC[C@H]1Oc2cc(C#Cc3ccccc3)ccc2S(=O)(=O)N([C@@H](C)CO)C[C@@H]1C`, the activity change was -85% (active).

Regarding `O=C(Nc1ccc(F)cc1)N[C@H]1CC[C@H](CCn2cc(C3(O)CCCC3)nn2)O[C@@H]1CO`, the activity change was -25.8%.

On to `COc1ccc(C#Cc2ccc([C@H]3[C@@H](CO)N4CCCCN(C(=O)Nc5ccccc5)C[C@H]34)cc2)cc1`, for which the activity change was -69.3%.

In the case of `Cc1ccc(S(=O)(=O)Nc2ccc3c(c2)C(=O)N([C@@H](C)CO)C[C@@H](C)[C@H](CN(C)C(=O)Nc2cccc4ccccc24)OCCCC[C@H](C)O3)cc1`, the activity change was -81.5% (active).

With `Cc1noc(C)c1NC(=O)N(C)C[C@@H]1Oc2cc(Br)ccc2S(=O)(=O)N([C@@H](C)CO)C[C@H]1C`, the activity change was 12.9%.

Take `COc1cccc(C#Cc2ccc3c(c2)[C@H]2[C@H](CCN2C(=O)CC2CC2)[C@H](CO)N3)c1`: the activity change was -67.1%.

In the case of `COc1ccc(NC(=O)Nc2ccc3c(c2)C(=O)N([C@H](C)CO)C[C@H](C)[C@@H](CN(C)S(=O)(=O)c2ccc(OC)cc2)OCCCC[C@H](C)O3)cc1`, the activity change was 0.392%.

Regarding `COCC(=O)Nc1ccc2c(c1)OC[C@H](C)N(C(=O)Cc1ccccn1)C[C@H](C)[C@@H](OC)CN(C)C2=O`, the activity change is 41.2%.

For `COc1ccc2c3c([nH]c2c1)[C@@H](CO)N(Cc1ccccc1OC)CC31CCN(C)CC1`, the activity change was 35.1%.

For `CC(C)NC(=O)Nc1cccc2c1O[C@H](CN(C)CC1CCCCC1)[C@H](C)CN([C@H](C)CO)C2=O`, the activity change is -26.3%.
